High-throughput results as filed in PubChem.
MEKK3 PB1 HTS: modulators of MEKK3-MEK5 PB1 binding, primary screen, biochemical, wildtype MEKK3, multiplex bead flow cytometry, Alexa488-MEK5 | AID 1529, 2009 | 1.4% of 290,000 active | binding response (% of control), % at 10 µM | Mitogen-activated protein kinase kinase kinase 3 (Homo sapiens), Q99759 | bead-based flow cytometry, Alexa488-MEK5 binding to MEKK3; actives lie on both sides; 0 = blocked by unlabeled MEK5, 100 = vehicle;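 active = binding response more than 3 SD above or below the average of its plate-row segment, actives on both sides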;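 note: Alexa488 bead fluorescence after subtracting the streptavidin-only scavenger bead signal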
Target sequence (Q99759 whole entry, looked up): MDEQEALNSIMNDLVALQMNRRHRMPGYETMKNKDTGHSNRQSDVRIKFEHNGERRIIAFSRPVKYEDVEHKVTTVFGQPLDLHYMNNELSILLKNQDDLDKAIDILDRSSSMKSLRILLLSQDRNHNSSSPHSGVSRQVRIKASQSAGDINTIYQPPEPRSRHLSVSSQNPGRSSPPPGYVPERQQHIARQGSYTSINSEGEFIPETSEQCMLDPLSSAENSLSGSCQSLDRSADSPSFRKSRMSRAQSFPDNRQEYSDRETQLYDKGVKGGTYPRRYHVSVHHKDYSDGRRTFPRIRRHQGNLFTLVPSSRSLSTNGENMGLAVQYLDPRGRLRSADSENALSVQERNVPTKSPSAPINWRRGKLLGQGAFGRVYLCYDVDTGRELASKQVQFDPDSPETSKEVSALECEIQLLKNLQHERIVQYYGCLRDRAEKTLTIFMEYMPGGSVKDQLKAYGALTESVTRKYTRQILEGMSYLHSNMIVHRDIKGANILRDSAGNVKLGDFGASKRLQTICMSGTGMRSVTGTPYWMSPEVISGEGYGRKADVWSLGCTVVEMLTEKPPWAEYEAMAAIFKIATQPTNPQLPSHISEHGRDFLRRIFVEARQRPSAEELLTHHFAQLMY
MEKK2wt PB1 HTS: modulators of MEK5 binding to wildtype MEKK2, primary screen, biochemical, multiplex bead flow cytometry, Alexa488-MEK5 | Mitogen-activated protein kinase kinase kinase 2 (Homo sapiens), Q9Y2U5 | AID 1531, 2009 | 1.1% of 290,000 active | Alexa488-MEK5 binding to MEKK2 WT; actives lie on both sides | binding response (% of control), % at 10 µM; in the data active = binding response below about 67% or above about 130%
dFosB act-1: activators of delta FosB homodimer, primary screen, biochemical, fluorescence polarization, TAMRA-CDK5 oligo, single point | Protein FosB (Mus musculus), P13346 | purified delta FosB; percent of positive-control signal above neutral wells | activation, % at 25 µM | 0.99% of 340,000 active;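 active = mean activation above about 17%, with every replicate also reaching it, limit read from the data, passing the limit was not always enough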
MEKK2mut PB1 HTS: MEK5 binding signal on mutant MEKK2 PB1, primary screen, biochemical, multiplex bead flow cytometry, Alexa488-MEK5 | Alexa488-MEK5 binding to MEKK2 mutant | percent response, % at 10 µM | 0.35% of 290,000 active | AID 1530, 2009; in the data active = percent response above about 24%, passing the limit was not always enough
DNA FID counter: compounds displacing fluorescent DNA intercalator, primary screen, artefact control for HCV NS3 helicase inhibitor project, biochemical, FID fluorescence | DNA fluorescent intercalator displacement | inhibition, % at 7.9 µM | 0.17% of 290,000 active | AID 1845, 2009; in the data active = inhibition above about 37%;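 note: 0% = vehicle and 100% = reference compound; higher means more ethidium bromide displaced from hairpin DNA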
dFosB act-2: activators of mouse delta FosB DNA binding, confirmation, biochemical, fluorescence polarization, TAMRA-CDK5 oligo, cherry-picked samples; activation, % at 24.9 µM; shares compounds with dFosB act-1; AID 588690, 2011; 2,400 tested, under 10 active; purified delta FosB; normalised: neutral wells 0, positive control 100;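 active = highest replicate activation at or above 34% and every replicate reaching that threshold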;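 note: higher polarization means more probe DNA bound by delta FosB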
An asterisk follows results filed as active. Compounds with a hit are over-represented: about 2.9% of the library has one in this group of screens.

Results for CCOC(=O)N1CCN(C(=O)c2ccc3c(c2)N=C(C)c2cc(Cl)ccc2S3)CC1 ?
MEKK3 PB1 HTS: 92; MEKK2wt PB1 HTS: 92; dFosB act-1: -6; MEKK2mut PB1 HTS: -8; DNA FID counter: -48

What do the screens show for `Cc1ccc(O)c(C(=O)c2cc(C#N)c(=O)n(Cc3ccccc3)c2)c1`?
MEKK3 PB1 HTS: 101; MEKK2wt PB1 HTS: 98; dFosB act-1: 3; MEKK2mut PB1 HTS: 2; DNA FID counter: -15

Results for COc1ccccc1N(CC(=O)NC1CCCCC1)C(=O)CCC(=O)Nc1ccccn1 ?
MEKK3 PB1 HTS: 114; MEKK2wt PB1 HTS: 110; dFosB act-1: -1; MEKK2mut PB1 HTS: 12; DNA FID counter: -41

What do the screens show for `C=CC(=O)Nc1cccc(CN2C(=O)N(c3cc(OC)cc(OC)c3)Cc3cnc(NCCCCN(CC)CC)nc32)c1`?
dFosB act-1: 36*; dFosB act-2: inconclusive

How did CCC(C)NC(=O)Cn1c(=O)n(CCCCCC(=O)Nc2ccccc2)c(=O)c2sccc21 (configuration not stated) do in these assays?
MEKK3 PB1 HTS: 101; MEKK2wt PB1 HTS: 98; dFosB act-1: 18*; MEKK2mut PB1 HTS: -2; DNA FID counter: -19; dFosB act-2: 0

Results for O=S(=O)(Nc1ccc2c(c1)nc1n2CCN(Cc2ccccc2)C1)c1ccccc1 ?
MEKK3 PB1 HTS: 104; MEKK2wt PB1 HTS: 98; dFosB act-1: 24*; MEKK2mut PB1 HTS: 1; DNA FID counter: -25; dFosB act-2: -3

How did CCN(CC)C(=O)Cn1cc(S(=O)(=O)CC(=O)Nc2ccccc2C)c2ccccc21 do in these assays?
MEKK3 PB1 HTS: 100; MEKK2wt PB1 HTS: 100; dFosB act-1: -12; MEKK2mut PB1 HTS: 2; DNA FID counter: -37

How did COc1ccc(OC)c(C2=NOC(C(=O)NCc3cccs3)C2)c1 (configuration not stated) do in these assays?
MEKK3 PB1 HTS: 93; MEKK2wt PB1 HTS: 93; dFosB act-1: 5; MEKK2mut PB1 HTS: -6; DNA FID counter: -9

Results for CCCC(=O)NC(=S)Nc1cccc(NC(=O)c2ccccc2)c1 ?
MEKK3 PB1 HTS: 117; MEKK2wt PB1 HTS: 100; dFosB act-1: -3; MEKK2mut PB1 HTS: 6; DNA FID counter: -8

What do the screens show for `COc1ccc(-c2cc(C(F)F)n3ncc(C(=O)Nc4cccc(S(=O)(=O)N5CCOCC5)c4)c3n2)cc1`?
MEKK3 PB1 HTS: 92; MEKK2wt PB1 HTS: 100; dFosB act-1: 33*; MEKK2mut PB1 HTS: 0; DNA FID counter: -1; dFosB act-2: 2

What do the screens show for `COc1ccc(C(=O)Nc2ccc(Oc3nc(C)nc4sc(-c5ccccc5)cc34)cc2)cc1OC`?
MEKK3 PB1 HTS: 95; MEKK2wt PB1 HTS: 111; dFosB act-1: 34*; MEKK2mut PB1 HTS: -5; DNA FID counter: 1; dFosB act-2: -1

What do the screens show for `Nc1cc(C(=O)N/N=C/c2cccc([N+](=O)[O-])c2)n[nH]c1=O`?
MEKK3 PB1 HTS: 96; MEKK2wt PB1 HTS: 95; dFosB act-1: 18*; MEKK2mut PB1 HTS: -7; DNA FID counter: -1; dFosB act-2: -1

How did CC(CCN1CCN(c2ccc(F)cc2)CC1)c1ccccc1 (configuration not stated) do in these assays?
MEKK3 PB1 HTS: 96; MEKK2wt PB1 HTS: 102; dFosB act-1: 0; MEKK2mut PB1 HTS: 0; DNA FID counter: 14

What do the screens show for `CCOC(=O)c1ccc(-n2cccc2/C=C2\NC(=O)NC2=O)cc1`?
dFosB act-1: 30*; dFosB act-2: 7

Results for O=C1COc2ccc(C(=O)CSc3nnc(NCc4ccccc4)s3)cc2N1 ?
MEKK3 PB1 HTS: 89; MEKK2wt PB1 HTS: 89; dFosB act-1: 43*; MEKK2mut PB1 HTS: -10; DNA FID counter: -22; dFosB act-2: 1

Results for CCC1S/C(=N\S(=O)(=O)c2cccs2)N(C2CCCCC2)C1=O (configuration not stated) ?
MEKK3 PB1 HTS: 102; MEKK2wt PB1 HTS: 104; dFosB act-1: -1; MEKK2mut PB1 HTS: 8; DNA FID counter: -18

Results for CCN(CC)CCNC(=O)c1c(O)c2cc(OC)c(OC)cc2[nH]c1=O ?
dFosB act-1: 24*; DNA FID counter: 15; dFosB act-2: 10

What do the screens show for `O=C(O)CNC(=S)NCc1ccccc1`?
MEKK3 PB1 HTS: 101; MEKK2wt PB1 HTS: 103; dFosB act-1: 6; MEKK2mut PB1 HTS: 0; DNA FID counter: -1

How did CCCCn1cnc2c(c(-c3ccccc3)c(-c3ccccc3)n2Cc2ccco2)c1=N do in these assays?
MEKK3 PB1 HTS: 102; MEKK2wt PB1 HTS: 113; MEKK2mut PB1 HTS: 7; DNA FID counter: 15

Results for C=CCNC(=O)c1ccc(Cn2c(=S)[nH]c3cc4c(cc3c2=O)OCO4)cc1 ?
MEKK3 PB1 HTS: 102; MEKK2wt PB1 HTS: 100; dFosB act-1: 34*; MEKK2mut PB1 HTS: 2; DNA FID counter: -1; dFosB act-2: 4

Results for Cc1ccccc1OCC(=O)NC(=S)Nc1ccc(S(=O)(=O)NC2CCCCC2)cc1 ?
MEKK3 PB1 HTS: 108; MEKK2wt PB1 HTS: 104; dFosB act-1: -3; MEKK2mut PB1 HTS: 5; DNA FID counter: -1

What do the screens show for `O=C(CN1C(=O)NC2(CCc3ccccc3C2)C1=O)Nc1ccc(Cl)cc1F` (configuration not stated)?
MEKK3 PB1 HTS: 119; MEKK2wt PB1 HTS: 108; dFosB act-1: 40*; MEKK2mut PB1 HTS: 2; DNA FID counter: -11; dFosB act-2: -8

What do the screens show for `O=C1CCCC2=C1C(c1ccsc1)CC(=O)N2c1ccccc1` (configuration not stated)?
MEKK3 PB1 HTS: 97; MEKK2wt PB1 HTS: 97; dFosB act-1: 0; MEKK2mut PB1 HTS: -2; DNA FID counter: -5

Results for O=C(NCCC1=CCCCC1)C1CCCN(c2nc3ccccc3o2)C1 (configuration not stated) ?
MEKK3 PB1 HTS: 94; MEKK2wt PB1 HTS: 96; dFosB act-1: -5; MEKK2mut PB1 HTS: 2; DNA FID counter: -13

What do the screens show for `CC(=O)Nc1ccc(S(=O)(=O)NCC2CCC(C(=O)NCCC3=CCCCC3)CC2)cc1` (configuration not stated)?
MEKK3 PB1 HTS: 99; MEKK2wt PB1 HTS: 99; dFosB act-1: 63*; MEKK2mut PB1 HTS: 0; DNA FID counter: -24; dFosB act-2: 5

Results for CCN1CCN(c2c(C=O)c(Cl)nc3ccc(OC)cc23)CC1 ?
MEKK3 PB1 HTS: 105; MEKK2wt PB1 HTS: 106; dFosB act-1: 27*; MEKK2mut PB1 HTS: 1; DNA FID counter: 10; dFosB act-2: 2

Results for O=C(Nc1ccc(Cl)cc1)Nc1nnc(CSCc2ccc(Cl)cc2)s1 ?
MEKK3 PB1 HTS: 107; MEKK2wt PB1 HTS: 118; dFosB act-1: 19*; MEKK2mut PB1 HTS: 15; DNA FID counter: 3; dFosB act-2: 0
